Data: the antibiotic and cytotoxicity screens of Wong et al. (2023)
The campaign covered roughly 39,000 compounds. About 1,500 (3.8%) were called active. Many of the other results were omitted from the sample, so actives are more common in it than they were.

tested on: HSkMC (human skeletal muscle cells); experiment: cytotoxicity call (relative viability < 0.9); details: 10 µM

Row | SMILES | cytotoxicity call
1 | C=CC[C@@H](CC(=O)N(CCO)Cc1ccccc1)C(=O)N[C@@H](COC(=O)[C@@H](CC=C)Cc1ccc(F)cc1)Cc1c[nH]c2ccccc12 | active
2 | C[C@H](CO)N1C[C@H](C)[C@H](CN(C)S(=O)(=O)c2ccc(-n3cccn3)cc2)OCc2cn(nn2)CCCC1=O | inactive
3 | COc1ccc(NC(=O)Nc2ccc3c(c2)C(=O)N([C@H](C)CO)C[C@H](C)[C@H](CN(C)Cc2ccc(Oc4ccccc4)cc2)O3)cc1 | active
4 | C[C@@H]1CN([C@H](C)CO)C(=O)Cc2cc(NC(=O)C3CC3)ccc2O[C@@H]1CN(C)C(=O)Nc1ccc2c(c1)OCO2 | inactive
5 | Cn1nnc2c1[C@H](COCC1CC1)CN(C(=O)CS(C)(=O)=O)C2 | inactive
6 | C[C@@H]1CN([C@@H](C)CO)S(=O)(=O)c2ccc(Br)cc2O[C@@H]1CN(C)C(=O)c1cnccn1 | inactive
7 | C=CCC[C@H](Cc1ccc(F)cc1)C(=O)O[C@@H](CNC(=O)[C@@H](CC=C)CC(=O)N(CCO)Cc1ccccc1)c1ccccc1 | active
8 | C[C@@H]1CN([C@@H](C)CO)C(=O)c2cc(NC(=O)Nc3cccc4ccccc34)ccc2O[C@@H](C)CCCCO[C@H]1CN(C)Cc1ccccc1 | inactive
9 | C[C@@H]1CCCCO[C@@H](CN(C)Cc2ccc(Cl)c(Cl)c2)[C@H](C)CN([C@H](C)CO)C(=O)c2cc(NC(=O)c3ccccc3)ccc2O1 | active
10 | C[C@@H]1CN([C@@H](C)CO)C(=O)c2cc(NC(=O)Nc3cccc4ccccc34)ccc2O[C@H]1CN(C)Cc1ccc(C(F)(F)F)cc1 | inactive
11 | C[C@@H]1CCCCO[C@@H](CN(C)C(=O)c2ccccc2)[C@@H](C)CN([C@@H](C)CO)C(=O)c2cc(NC(=O)CCC(F)(F)F)ccc2O1 | inactive
12 | Cc1noc(C)c1S(=O)(=O)Nc1ccc2c(c1)C(=O)N([C@@H](C)CO)C[C@H](C)[C@@H](CN(C)C(=O)Nc1ccccc1)OCCCC[C@@H](C)O2 | inactive
13 | C[C@@H]1CN([C@H](C)CO)C(=O)c2cc(NC(=O)C3CCCCC3)ccc2O[C@@H](C)CCCCO[C@H]1CN(C)S(=O)(=O)c1ccccc1 | inactive
14 | C[C@H](CO)N1C[C@H](C)[C@@H](CN(C)S(=O)(=O)c2ccc(Cl)cc2)Oc2ccc(NC(=O)Nc3ccc(C(F)(F)F)cc3)cc2CC1=O | inactive
15 | C[C@H](CO)N1C[C@H](C)[C@@H](CN(C)Cc2ccc(-c3ccccc3)cc2)Oc2c(NC(=O)c3nc4ccccc4s3)cccc2C1=O | inactive
16 | Cn1cc(-c2ccno2)c(C(=O)O)n1 | inactive
17 | CCc1c(O)cc(O)c(C(=O)c2ccc(OCCN3CCOCC3)c(OC)c2)c1CC(=O)N(CCOC)CCOC | active
18 | C[C@H]1CCCCO[C@H](CN(C)C(=O)Nc2cccc3ccccc23)[C@@H](C)CN([C@@H](C)CO)C(=O)c2cc(NS(=O)(=O)c3cn(C)cn3)ccc2O1 | inactive
19 | C[C@H]1COC(=O)[C@H](NC(=O)OCC2c3ccccc3-c3ccccc32)CC=CC[C@@H](CC(=O)NCCO)C(=O)N1 | inactive
20 | Cc1ccc(S(=O)(=O)N(C)C[C@@H]2Oc3ccc(NS(C)(=O)=O)cc3C(=O)N([C@@H](C)CO)C[C@@H]2C)cc1 | inactive
21 | C[C@H]1CN([C@@H](C)CO)C(=O)Cc2cc(NC(=O)Nc3cc(Cl)cc(Cl)c3)ccc2O[C@H]1CN(C)S(=O)(=O)c1ccc(Oc2ccccc2)cc1 | inactive

Row | SMILES | cytotoxicity call
22 | Cc1noc(C)c1NC(=O)Nc1ccc2c(c1)C(=O)N([C@H](C)CO)C[C@H](C)[C@H](CN(C)Cc1ccncc1)OCCCC[C@H](C)O2 | inactive
23 | C[C@H]1CN([C@@H](C)CO)C(=O)c2cc(NC(=O)Nc3ccc(C(F)(F)F)cc3)ccc2O[C@@H]1CN(C)S(=O)(=O)c1ccc(Cl)cc1 | inactive
24 | Cc1noc(C)c1S(=O)(=O)Nc1ccc2c(c1)C(=O)N([C@H](C)CO)C[C@H](C)[C@H](CN(C)S(=O)(=O)c1cn(C)cn1)OCCCC[C@@H](C)O2 | inactive
25 | COc1ccc(NC(=O)Nc2ccc3c(c2)CC(=O)N([C@H](C)CO)C[C@H](C)[C@H](CN(C)Cc2ccc(Cl)c(Cl)c2)O3)cc1 | inactive
26 | C[C@@H]1CN([C@@H](C)CO)C(=O)Cc2cc(NS(=O)(=O)c3cn(C)cn3)ccc2O[C@@H]1CN(C)C(=O)Nc1ccc(F)cc1 | inactive
27 | O=C(CN1CCOCC1)NCC[C@H]1CC[C@H](NC(=O)c2ccccc2F)[C@@H](CO)O1 | inactive
28 | C[C@@H]1CN([C@H](C)CO)C(=O)c2cc(NC(=O)Nc3cccc4ccccc34)ccc2O[C@@H](C)CCCCO[C@@H]1CN(C)Cc1ccccc1 | inactive
29 | O=C(C[C@@H]1C[C@H]2c3cc(NC(=O)Nc4ccccc4F)ccc3O[C@H]2[C@@H](CO)O1)NCc1ccc(Oc2ccccc2)cc1 | inactive
30 | C[C@@H]1CCCCO[C@@H](CN(C)Cc2ccc(Cl)c(Cl)c2)[C@@H](C)CN([C@H](C)CO)C(=O)c2cc(NS(=O)(=O)c3ccccc3)ccc2O1 | inactive
31 | C[C@H](CO)N1C[C@H](C)[C@@H](CN(C)C(=O)Nc2cccc3ccccc23)Oc2c(NS(=O)(=O)c3ccc(F)cc3)cccc2C1=O | inactive
32 | C[C@@H]1CCCCO[C@@H](CN(C)CC2CCCCC2)[C@H](C)CN([C@H](C)CO)C(=O)c2cc(NC(=O)Nc3ccc(C(F)(F)F)cc3)ccc2O1 | active
33 | COc1ccccc1C#Cc1ccc2c(c1)O[C@H](CN(C)Cc1ccncc1)[C@H](C)CN([C@@H](C)CO)S2(=O)=O | inactive
34 | COc1ccc2c3c(n(c2c1)C)[C@@H](CO)N(CC1CCOCC1)C[C@]13CCN(CC1)C(=O)c1cnccn1 | inactive
35 | C[C@@H]1CCCCO[C@H](CN(C)Cc2ccc(C(F)(F)F)cc2)[C@@H](C)CN([C@H](C)CO)C(=O)c2cc(NC(=O)Nc3ccccc3)ccc2O1 | inactive
36 | CO[C@H]1CN(C)C(=O)c2ccc(NC(=O)CC(F)(F)F)cc2OC[C@H](C)N(C(=O)C2CCOCC2)C[C@H]1C | inactive
37 | C[C@@H]1CN([C@H](C)CO)C(=O)Cc2cc(NC(=O)C3CCCCC3)ccc2O[C@H]1CN(C)Cc1ccc(Oc2ccccc2)cc1 | inactive
38 | Cc1cc2nc3ccc(N(C)C)cc3[s+]c2cc1N.[Cl-] | active
39 | COc1ccc(CN(C)C[C@H]2OCCCC[C@H](C)Oc3ccc(NC(=O)Nc4ccc5c(c4)OCO5)cc3C(=O)N([C@@H](C)CO)C[C@H]2C)cc1 | inactive
40 | C[C@@H]1CCCCO[C@@H](CN(C)Cc2ccc(C(F)(F)F)cc2)[C@@H](C)CN([C@@H](C)CO)C(=O)c2cc(NS(=O)(=O)c3ccc(Cl)cc3)ccc2O1 | inactive
41 | Nc1nc(F)nc2c1ncn2[C@@H]1O[C@H](COP(=O)(O)O)[C@@H](O)[C@@H]1O | inactive
42 | OCc1ccc2c(c1)OCCO2 | inactive
